# Rows were chosen to be rich in hits. Some 32% of all compounds tested hit in one or more screens of this group.
# PostGolgi ctrl: growth inhibition of yeast control strain, primary screen, counter-screen for post-Golgi transport modulator project. efflux-deficient yeast background strain, growth absorbance A615, 16 h. inhibition, % at 10 µM. 5% of 98,000 active. AID 738, 2007
# CYP2C19 activ: human CYP2C19 activators, primary screen, biochemical, luminescence | AID 1025, 2008 | activation factor at 5 µM | recombinant CYP2C19, luciferin-H EGE luminescence; stronger effect = higher value; 0 = fully inhibited enzyme, 1 = untreated enzyme | 96,000 tested, under 10 active;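 active means activation factor of at least 2 at 5 µM in the primary screen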;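 further: 0 = wells with 2.5 mM tranylcypromine and 1 = vehicle-only wells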
# CYP2C19 inh: blockers of cytochrome P450 2C19 activity – biochemical, luminescence, ADME assay, primary screen | P33261 | inhibition, % at 5 µM | CYP2C19 Supersomes, luciferin-H EGE luminescence, 30 min | 21% of 96,000 active | AID 778, 2007;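 active means CYP2C19 inhibition above a set limit at 5 µM in the primary screen, cut at about 50% in these data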;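 further: plate controls were negative control wells for no effect and 2.5 mM tranylcypromine positive control for full effect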
# CYP2C9 inhib: blockers of cytochrome P450 2C9 activity – biochemical, luminescence, ADME assay, primary screen. P11712. CYP2C9 Supersomes, luciferin-H conversion. inhibition, % at 5 µM. 20% of 96,000 active. AID 777, 2007;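 active means blocking of liver enzyme CYP2C9 beyond about 50% at 5 µM, limit read from the data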
# Target sequence (P11712 whole entry, looked up): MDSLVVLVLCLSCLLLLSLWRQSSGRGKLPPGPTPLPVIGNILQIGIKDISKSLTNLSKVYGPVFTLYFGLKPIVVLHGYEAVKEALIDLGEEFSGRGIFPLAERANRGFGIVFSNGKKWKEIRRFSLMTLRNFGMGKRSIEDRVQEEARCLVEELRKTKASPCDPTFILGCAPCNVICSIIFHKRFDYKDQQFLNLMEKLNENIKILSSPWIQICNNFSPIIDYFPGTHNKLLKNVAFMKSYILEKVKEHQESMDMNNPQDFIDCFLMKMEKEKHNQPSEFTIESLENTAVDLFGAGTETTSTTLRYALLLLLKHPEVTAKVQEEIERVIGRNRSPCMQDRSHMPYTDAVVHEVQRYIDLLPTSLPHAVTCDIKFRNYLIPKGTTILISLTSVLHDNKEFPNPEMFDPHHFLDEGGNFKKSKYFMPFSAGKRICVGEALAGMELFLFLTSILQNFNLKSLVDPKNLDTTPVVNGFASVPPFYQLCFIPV
# CYP2C9 activ: human CYP2C9 activators, primary screen, biochemical, luminescence | 1.4% of 96,000 active | Cytochrome P450 2C9 (Homo sapiens), P11712 | recombinant CYP2C9, luciferin-H conversion; stronger effect = higher value; factor 1 = untreated enzyme, 0 = blocked | activation factor at 5 µM;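 active means activation factor of 2 or more for CYP2C9 at a 5 µM dose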;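 further: 0 = sulfaphenazole-blocked wells and 1 = vehicle-only wells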
# PostGolgi yeast: phenotypic screen on post-Golgi transport, primary screen; post-Golgi transport phenotypic cell assay; inhibition, % at 10 µM; 0.9% of 98,000 active;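 further: yeast cells grown in 1536-well plates; yeast grown about 18 h at 30C before absorbance read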
# Active calls of the source: *; / = not tested or not shown. Unless noted, no stated cut-off is given here; in the data, active means inhibition above about 30%; inactive means the rest.
SMILES,PostGolgi ctrl,CYP2C19 activ,CYP2C19 inh,CYP2C9 inhib,CYP2C9 activ,PostGolgi yeast
Cc1cccc(CNC(=O)c2ccccc2N)c1,3,0.8,17,-18,1.2,-3
CCC(=O)N1CCN(C(=O)CC)C1c1ccccc1,-8,0.9,5,-1,1,10
COCCCNC(=O)c1ccc(Cn2c(=O)c3ccccc3n(Cc3ccccc3C)c2=O)cc1,13,0.2,78*,80*,0.2,-3
COCCNC(=O)C1c2cc(OC)c(OC)cc2C(=O)N(C)C1c1cccnc1 (configuration not stated),9,1,1,-9,1.1,2
CCOC(=O)N1CCN(Cc2ccccn2)CC1,-1,1,3,13,0.9,19
CC1=C(C(=O)Nc2ccccc2)C2(CCCCC2)C(C#N)=C(SCC(N)=O)N1,3,0.5,47,46,0.5,2
O=S(=O)(N/N=C\c1ccc2c(c1)OCO2)c1ccc(Cl)cc1,19,0.6,36,86*,0.1,-8
Cc1noc(C)c1CN1C(=O)NC2(CCc3ccccc3C2)C1=O (configuration not stated),0,/,/,/,/,0
CCCc1nnc(NC(=O)c2c(O)c3cccc4c3n(c2=O)CC4)s1,/,1,0,8,0.9,/
Cc1cccc(-n2c(N)cc(=O)nc2SCC(=O)NC2CCCCC2)c1,3,0.9,6,22,0.8,1
COc1ccc(N=C2S/C(=C\c3cc(C)n(C)c3C)C(=O)N2C)cc1,10,0.5,51*,55*,0.4,-5
O=C1C(=O)N(CCCn2ccnc2)C(c2cccnc2)/C1=C(/O)c1ccc(F)cc1 (configuration not stated),/,1,-2,89*,0.1,/
CCn1c(SCCC(=O)O)nnc1-c1cccnc1,2,1,-1,6,0.9,5
Cc1ccc2c(c1)c(C)c(C)n2CC(O)Cn1nc(C)c(Br)c1C (configuration not stated),17,0,97*,96*,0,0
CCOC(=O)C1C(C#N)=C(N)OC(C)=C1c1ccncc1 (configuration not stated),-5,0.2,80*,90*,0.1,-3
CCOC(=O)c1c(C)cc(C)n2c1nc1ccccc12,23,1.2,-18,-24,1.2,6
Cn1c(OCc2cccnc2)nc2c1c(=O)n(Cc1ccccc1)c(=O)n2C,4,0.9,7,10,0.9,-2
Clc1cccc(OCCn2cncn2)c1Cl,3,0.2,84*,-81,1.8,-11
CCOC(=O)CN1C(=O)C(CC)Oc2ccccc21 (configuration not stated),0,0.9,9,-5,1.1,10
COc1ccccc1N1CCN(C(=O)CN(c2ccc(C)c(C)c2)S(C)(=O)=O)CC1,19,0.6,40,-17,1.2,3
Cc1cccc(NC(=O)C2CCN(S(=O)(=O)c3cccc4cccnc34)CC2)n1,14,0.2,78*,-128,2.3*,2
Cc1ccc2oc3c(c(=O)c2c1)C(c1cccc(Br)c1)N(Cc1ccco1)C3=O (configuration not stated),42*,0.9,9,20,0.8,-3
CC(=O)Nc1ccc(Cl)cc1C(=O)O,5,1,-2,3,1,2
COc1cccc(-c2nn(-c3ccccc3)cc2C(=O)O)c1,14,0.9,7,15,0.8,12
Cc1ccc(S(=O)(=O)N/N=C\c2ccc3c(c2)OCO3)cc1,-4,0.4,59*,75*,0.3,7
SMILES,PostGolgi ctrl,CYP2C19 activ,CYP2C19 inh,CYP2C9 inhib,CYP2C9 activ,PostGolgi yeast
Cc1ccc(SCc2[nH]nc3c2C(c2ccc(C)o2)C(C#N)=C(N)O3)cc1 (configuration not stated),24,1,1,-18,1.2,-1
CCCc1cc(C(=O)NNC(=S)NC(C)c2ccccc2)cs1 (configuration not stated),-8,0.2,81*,44,0.6,10
CCN(CC)C(=O)c1cc(-c2ccc(Br)cc2)on1,9,1,4,4,1,5
O=C(Nc1nccs1)c1ccc(S(=O)(=O)NCC2CCCCC2)cc1,41*,0.9,8,10,0.9,18
O=C(Nc1nnc(-c2ccncc2)s1)C1CCCO1 (configuration not stated),-5,0.2,78*,49,0.5,7
CCOC(=O)c1sc(N)c(C#N)c1CSc1nc2ccc(OCC)cc2[nH]1,-1,0.1,93*,97*,0,-6
N#C/C(=C1/CCCCCN1)c1nnc2n1CCCCC2,14,1,2,-4,1,6
CC1(C)CC(=O)N(CC(=O)NCc2ccc(F)cc2)c2ccccc2S1(=O)=O,7,0.4,62*,8,0.9,-6
Cc1ccc(-n2c(N)c(C(=O)NCc3cccnc3)sc2=S)cc1,5,0.8,17,19,0.8,-2
Cc1cc2cc(CCNC(=O)c3c(-c4ccccc4Cl)noc3C)c(=O)[nH]c2cc1C,4,0.9,13,47,0.5,5
COc1cc(CNc2ccc3[nH]c(=O)[nH]c3c2)cc(Cl)c1OCC(=O)NC(C)(C)C,3,0.2,81*,71*,0.3,4
Cn1cc(-c2nnnn2-c2cccc(C(F)(F)F)c2)c(C(F)(F)F)n1,-4,0,98*,42,0.6,-22
CCOC(=O)Cn1c(=O)n(CC(=O)OCC)c2ccccc21,-8,0.8,22,21,0.8,11
CC(=O)Nc1nnc(SCc2ccc(F)cc2)s1,-1,0.5,47,18,0.8,-2
COC(=O)Cc1ccc(NC(=O)c2ccc(Br)o2)cc1,7,0.6,40,36,0.6,-4
CS(=O)(=O)N(CC(=O)N1CCN(c2ccccc2)CC1)c1cccc(Br)c1,-1,0.4,64*,-179,2.8*,1
COc1cc(/C=N/n2cnnc2)ccc1OCCOc1ccccc1,3,0.2,82*,58*,0.4,2
O=C(CN(C(=O)CCC(=O)Nc1nccs1)c1ccc(F)c(Cl)c1)NCc1ccco1,2,0.2,76*,27,0.7,2
